Measured values published in the supplement of paper PMC11634586.
A number with no mark means an inactive call.

Tested on: NCI-H1688
Assay: inhibition of cell viability relative to untreated control (fraction); higher = stronger growth inhibition, active = 0.5 or more
Details: 30 µM; 24 h
Procedure, shortened: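 Values are inhibition of cell viability expressed as a fraction, derived from viability normalised to untreated cells. NCI-H1688 small cell lung cancer cells in 96-well plates were exposed to a natural compound library (TargetMol) at 30 µM for 24 h at 37°C with 5% CO2, and Cell Counting Kit-8 absorbance at 450 nm was then read.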

Structure (SMILES) | inhibition of cell viability
COc1cc(-c2oc3cc(O)cc(O)c3c(=O)c2O)ccc1O [Isorhamnetin] | -0.0139
O=C(O)[C@]1(O)C[C@@H](O)[C@@H](O)[C@H](O)C1 [Quinic acid] | 0.126
CC(C)=CCC/C(C)=C/C=O [Citral] | 0.192
O=C(O[C@@H]1Cc2c(O)cc(O)cc2O[C@@H]1c1cc(O)c(O)c(O)c1)c1cc(O)c(O)c(O)c1 [(-)-Epigallocatechin Gallate] | 0.0795
CC(C)=CCCC(C)CCO (stereo unspecified) [Citronellol] | 0.283
COc1ccc(-c2cc(=O)c3c(O)cc(O)cc3o2)cc1O [Diosmetin] | 0.314
C[C@H](CC[C@@H](O[C@@H]1O[C@H](CO[C@@H]2O[C@H](CO)[C@@H](O)[C@H](O)[C@H]2O)[C@@H](O)[C@H](O)[C@H]1O[C@@H]1O[C@H](CO)[C@@H](O)[C@H](O)[C@H]1O)C(C)(C)O)[C@H]1CC[C@@]2(C)[C@@H]3CC=C4[C@@H](CC[C@H](O[C@@H]5O[C@H](CO[C@@H]6O[C@H](CO)[C@@H](O)[C@H](O)[C@H]6O)[C@@H](O)[C@H](O)[C@H]5O)C4(C)C)[C@]3(C)[C@H](O)C[C@]12C [Mogroside V] | 0.121
C=C(C)[C@@H]1CC[C@]2(C(=O)O)CC[C@]3(C)[C@H](CC[C@@H]4[C@@]5(C)CC[C@H](O)C(C)(C)[C@@H]5CC[C@]43C)[C@@H]12 [Betulinic acid] | 0.622 (active)
O=C(CCc1ccc(O)cc1)c1c(O)cc(O)cc1O[C@@H]1O[C@H](CO)[C@@H](O)[C@H](O)[C@H]1O [Phlorizin] | -0.0544
CC1(C)CC[C@]2(C(=O)O)CC[C@]3(C)C(=CC[C@@H]4[C@@]5(C)CC[C@H](O)[C@@](C)(CO)[C@@H]5CC[C@]43C)[C@@H]2C1 [Hederagenin] | 0.274
Cc1c(C(=O)NCCO)[n+]([O-])c2ccccc2[n+]1[O-] [Olaquindox] | 0.00372
